Data on seven molecules can be found in PubChem BioAssay (NCI).

The panel holds about 83,000 compounds, 20% with a hit somewhere; the sample as a whole holds those more often.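 The test compound was applied at a single concentration to cells in 96-well plates for 48 hours, and percent growth was recorded.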 A number with no mark means an inactive call. Calls of active or inactive are those of the source. The calls were made as follows: active = growth percent below 10; inactive = the rest.

What all share (assay): NCI-60 one-dose screen, 48 h (100 = growth as untreated, 0 = no growth, -100 = all killed)
One experiment concerns NCI-H23 lung. The note with it: 10 µM unless noted.
The next experiment concerns NCI-H226 lung. The note with it: 10 µM unless noted.
The subject of another experiment is NCI-H322M lung. The note with it: 10 µM unless noted.
In the next experiment the test system is HOP-62 NSCLC. The note with it: 10 µM unless noted.
The test system of the next experiment is NCI-H460 lung. The settings on record: 10 µM unless noted.
Another experiment concerns HOP-92 NSCLC. The settings on record: 10 µM unless noted.
In a further experiment the test system is NCI-H522 lung. The settings on record: 10 µM unless noted.
A further experiment concerns A549/ATCC NSCLC. The settings on record: 10 µM unless noted.
In a further experiment the test system is 786-0 renal. The settings on record: 10 µM unless noted.
The test system of the next experiment is COLO 205 colon. The note with it: 10 µM unless noted.
The test system of the next experiment is DU-145 prostate. The settings on record: 10 µM unless noted.
Another experiment deals with K-562 leukemia. The settings on record: 10 µM unless noted.
The next experiment relates to MALME-3M melanoma. The note with it: 10 µM unless noted.
In a further experiment the test system is MDA-MB-231 breast. The settings on record: 10 µM unless noted.
Another experiment has as its system RXF 393 renal. The settings on record: 10 µM unless noted.
The next experiment has as its system SF-268 CNS. The settings on record: 10 µM unless noted.
For another experiment, the system named is SF-295 CNS. The settings on record: 10 µM unless noted.
Another experiment relates to SF-539 CNS. The settings on record: 10 µM unless noted.
For a further experiment, the system named is UACC-257 melanoma. The note with it: 10 µM.
In another experiment the test system is M14 melanoma. The note with it: 10 µM unless noted.

Turning to `Clc1ccc2c(c1)NC1(CCSc3ccccc31)n1nccc1-2` (stereo not given), the growth is 98.5% in the experiment with NCI-H23 lung; 92.5% in the experiment on NCI-H226 lung; 95.1% in the experiment with NCI-H322M lung; 112% in the experiment on HOP-62 NSCLC; 103% with NCI-H460 lung; 91.6% in the experiment on HOP-92 NSCLC. In addition, the growth with NCI-H522 lung is 89.7%; in the experiment with A549/ATCC NSCLC it was 90%; in the experiment with 786-0 renal it was 96.9%; in the experiment with COLO 205 colon it was 114%; in the experiment with DU-145 prostate, 103%; in the experiment with K-562 leukemia, 97.4%. Also, the growth was 85.8% in the experiment on MALME-3M melanoma; 98.1% in the experiment with MDA-MB-231 breast; 119% in the experiment with RXF 393 renal; 94.8% in the experiment with SF-268 CNS; 97.4% in the experiment on SF-295 CNS; 92.4% in the experiment with SF-539 CNS. Further, the values for the growth in the experiment on UACC-257 melanoma and in the experiment with M14 melanoma were 97.4% and 96.6%, respectively.
For the molecule `CC(=O)n1cc([C@H]2CC[C@H](c3cn(C(C)=O)c4ccccc34)c3c2[nH]c2ccccc32)c2ccccc21`, the growth in the experiment on NCI-H23 lung is 75.7%; with NCI-H226 lung, 89.4%; in the experiment on NCI-H322M lung, 77.6%; with HOP-62 NSCLC it was 70.7%; with NCI-H460 lung, 90.4%; in the experiment with HOP-92 NSCLC it was 85.3%. The growth in the experiment on NCI-H522 lung is 65.1%; in the experiment on A549/ATCC NSCLC it was 70%; in the experiment with 786-0 renal, 93.5%; in the experiment with COLO 205 colon, 94.5%; in the experiment with DU-145 prostate, 93.2%; in the experiment on K-562 leukemia, 69.9%. Further, the growth in the experiment with MALME-3M melanoma was 91.4%; with MDA-MB-231 breast, 70.8%; in the experiment on RXF 393 renal it was 96.5%; in the experiment on SF-268 CNS it was 76.9%; with SF-295 CNS, 80%; with SF-539 CNS, 92.7%. Moreover, the growth in the experiment with UACC-257 melanoma is 89.5%; with M14 melanoma, 79.1%.
With `Cc1cc(C)c(S(=O)(=O)N2CCN(c3cc4c(cc3F)c(=O)c(C(=O)O)cn4C3CC3)CC2)c(C)c1`, the growth with NCI-H23 lung was 57.4%; in the experiment on NCI-H226 lung, 71.8%; in the experiment with NCI-H322M lung, 74.7%; in the experiment on HOP-62 NSCLC, 57.3%; in the experiment with NCI-H460 lung, 39.5%; in the experiment with HOP-92 NSCLC, 46.9%. Moreover, the growth is 67.3% in the experiment with NCI-H522 lung; 20.3% with A549/ATCC NSCLC; 75.6% with 786-0 renal; 57.6% in the experiment on COLO 205 colon; 71.4% in the experiment with DU-145 prostate; 63.5% in the experiment with K-562 leukemia. Moreover, the growth with MALME-3M melanoma was 59.7%; in the experiment on MDA-MB-231 breast, 84.6%; in the experiment with RXF 393 renal it was 51.3%; with SF-268 CNS it was 56.7%; with SF-295 CNS it was 33.3%; with SF-539 CNS, 46.5%. Further, the growth in the experiment with UACC-257 melanoma was 86.9%; with M14 melanoma it was 63.5%.
Consider `COc1cccc(/C=C2\SC(N3CCN(c4ccccn4)CC3)=NC2=O)c1`, for which the growth with NCI-H23 lung is 95.5%; in the experiment with NCI-H226 lung, 108%; in the experiment with NCI-H322M lung it was 88.8%; in the experiment on HOP-62 NSCLC it was 93.6%; with NCI-H460 lung, 107%; in the experiment with HOP-92 NSCLC, 92.7%. Besides, the growth in the experiment on NCI-H522 lung was 71.6%; in the experiment on A549/ATCC NSCLC, 94.5%; in the experiment with 786-0 renal it was 108%; in the experiment with COLO 205 colon, 119%; in the experiment on DU-145 prostate it was 101%; with K-562 leukemia it was 82.2%. Moreover, the growth with MALME-3M melanoma was 96.8%; in the experiment on MDA-MB-231 breast it was 99.2%; with RXF 393 renal, 113%; in the experiment on SF-268 CNS, 102%; in the experiment on SF-295 CNS, 98.6%; in the experiment with SF-539 CNS, 110%. For the same molecule, the growth was 101% in the experiment on UACC-257 melanoma and 103% in the experiment on M14 melanoma.
Turning to `COc1ccccc1CNCCCN1C(=O)c2ccc3c4c(ccc(c24)C1=O)C(=O)N(CCCNCCCCNCCCCN)C3=O`, the growth with NCI-H23 lung was 6.63% (active); in the experiment with NCI-H226 lung it was 27%; in the experiment with NCI-H322M lung, -21.5% (active); in the experiment with HOP-62 NSCLC, 22.2%; in the experiment with NCI-H460 lung, 0.275% (active); with HOP-92 NSCLC, -6.2% (active). The growth is -40.8% (active) in the experiment with NCI-H522 lung; -3.81% (active) with A549/ATCC NSCLC; 23.3% in the experiment with 786-0 renal; -45.4% (active) in the experiment with COLO 205 colon; 9.88% (active) in the experiment on DU-145 prostate; 7.51% (active) in the experiment with K-562 leukemia. Further, the growth in the experiment on MALME-3M melanoma is -83.9% (active); in the experiment on MDA-MB-231 breast, 8.05% (active); in the experiment on RXF 393 renal, 22.6%; in the experiment with SF-268 CNS, 4.92% (active); in the experiment with SF-295 CNS, 2.29% (active); with SF-539 CNS it was 11%. The growth in the experiment with UACC-257 melanoma was -56.2% (active); in the experiment on M14 melanoma it was -5.69% (active).
In the case of `COc1ccc(C(=O)/C=C/c2cccc([N+](=O)[O-])c2)c(OC)c1`, the growth is 32.6% in the experiment on NCI-H23 lung; 49.2% in the experiment on NCI-H226 lung; 66% in the experiment with NCI-H322M lung; 26.1% with HOP-62 NSCLC; 1.68% (active) with NCI-H460 lung; 67.5% in the experiment on HOP-92 NSCLC. The growth in the experiment with NCI-H522 lung was 7.28% (active); with A549/ATCC NSCLC it was 27.6%; in the experiment with 786-0 renal, -7.25% (active); in the experiment on COLO 205 colon, 60.2%; in the experiment on DU-145 prostate, 25.3%; in the experiment on K-562 leukemia, 8.25% (active). The growth in the experiment with MALME-3M melanoma is 70.5%; in the experiment with MDA-MB-231 breast, 34.7%; in the experiment on RXF 393 renal it was -33.8% (active); in the experiment with SF-268 CNS, 25%; with SF-295 CNS it was 35.5%; with SF-539 CNS, 8.09% (active). Moreover, the growth is 66.4% in the experiment on UACC-257 melanoma and 30.6% with M14 melanoma.
For the molecule `Cc1ccc2c(c1)C(=O)C(c1c(-c3[nH]c(=O)c4ccc(C)cc4c3O)c(O)c3ccccc3c1O)=NC2=O`, the growth in the experiment on NCI-H23 lung is 15.5%; in the experiment with NCI-H226 lung, -1.84% (active); in the experiment with NCI-H322M lung it was 38.8%; in the experiment with HOP-62 NSCLC, 8.69% (active); in the experiment with NCI-H460 lung, -39.8% (active); in the experiment on HOP-92 NSCLC it was 38.7%. The growth in the experiment with NCI-H522 lung is 7.58% (active); in the experiment with A549/ATCC NSCLC, 21.8%; in the experiment with 786-0 renal, 12.7%; in the experiment on COLO 205 colon, 69.9%; in the experiment with DU-145 prostate, -58.7% (active); in the experiment on K-562 leukemia, 10.7%. Moreover, the growth in the experiment with MALME-3M melanoma was -39.1% (active); with MDA-MB-231 breast, -6.31% (active); with RXF 393 renal, -10.8% (active); in the experiment on SF-268 CNS it was 9.4% (active); in the experiment with SF-295 CNS, 49.9%; in the experiment on SF-539 CNS it was 61.1%. Moreover, the growth with UACC-257 melanoma was 63.1%; with M14 melanoma, 35.7%.
